# Source: PubChem BioAssay (EPA / NIEHS)
# More than one record can exist for a structure, and the calls need not agree. Calls of active or inactive are those of the source. The calls were made as follows: active = hit-call score of the fitted dose curve at least 0.9, where 1 is the maximum; inactive = score below 0.9.
# Assay: ATG_Ets_CIS: Attagene CIS-FACTORIAL HepG2 Assay for human Erythroblast Transformation Specific (ETS) (AID 2282941)
# Conditions: HepG2 ETS cis-reporter transcription, actives raise or lower the signal
# Description: ATG_CIS is a cell-based, multiplexed-readout assay that uses HepG2, a human liver cell line, with measurements taken at 24 hours after chemical dosing in a 24-well plate.ATG_Ets_CIS is one of 52 assay component(s) measured or calculated from the ATG_CIS assay. It is designed to make measurements of mRNA induction, a form of inducible reporter, as detected with fluorescence intensity signals by Reverse transcription polymerase chain reaction (RT-PCR) and Capillary electrophoresis technology.Data from the assay component ATG_Ets_CIS was analyzed into 1 assay endpoint. This assay endpoint, ATG_Ets_CIS, was analyzed with bidirectional fitting relative to DMSO as the negative control and baseline of activity. Using a type of inducible reporter, measures of mRNA for gain or loss-of-signal activity can be used to understand the reporter gene at the transcription factor-level as they relate to the gene ETS1. Furthermore, this assay endpoint can be referred to as a primary readout, because this assay has produced multiple assay endpoints where this one serves a reporter gene function. To generalize the intended target to other relatable targets, this assay endpoint is annotated to the dna binding intended target family, where the subfamily is winged helix-turn-helix.
# Human liver HepG2 cells are transiently transfected with multiple reporter transcription units (MRTUs) in 6-well plates using FuGene 6 reagent (Roche; 3 ml FuGene/1 mg DNA). The MRTU constructs are regulated by a cis-regulating element (promoter). […] A major difference between the CIS and TRANS system is that in CIS activities of endogenous TFs are measured, whereas the TRANS assay evaluates changes in activities of exogenous, chimeric NR-Gal4 proteins. […] At the end of 24 hour incubation, total RNA was isolated using TriZol reagent (Invitrogen). The isolated RNA is then reverse-transcribed using oligo(dT) primer and Mo-MLV reverse transcriptase (Invitrogen) with DNAse I (Ambion) treatment for 30 min. The one-tenth of the produced cDNA was amplified by PCR using Taq DNA polymerase (Invitrogen) and two reporter sequence-specific primers. The PCR products were fluorescently labeled by primer extension with 6-arboxyfluorescein (6-FAM) 5'-labeled reporter sequence-specific primer (2 min at 95 C, 20 s at 68 C and 10 min at 72 C) and these products were digested with 5U of HpaI (New England Biolabs) for 2h at 37 C. The fragments were purified using Qiaquick PCR columns (Qiagen), analyzed on an ABI 3130xL genetic analyzer (Applied Biosystems) with peak positions identified by using a set of X-rhodamine (ROX)-labeled MapMarker1000 molecular weight standards (BioVentures). The raw capillary electrophoresis data was processed using Attagraph software (Attagene).
Structure (SMILES),outcome,AC50
CCCCCC1CCC(=O)O1 (stereo not given),inactive,–
CCC(CC)CO,inactive,–
NC(=O)c1cccnc1,inactive,–
[Cu+],inactive,–
CCCO,inactive,–
CN(C)CCC=C1c2ccccc2CCc2ccccc21,inactive,–
CCCO[Si](OCCC)(OCCC)OCCC,inactive,–
CCCC1CCC(=O)CC1,inactive,–
CC=CC(=O)C1=C(C)C=CCC1(C)C,inactive,–
Cc1cc(N)n(-c2ccccc2)n1,inactive,–
CC(=O)CC(C)(C)C1CCCCC1,inactive,–
CC(C)COC(=O)c1ccccc1O,inactive,–
CC(=O)c1ccc(C)cc1,inactive,–
COc1ccc(OC)cc1,inactive,–
CC(C)CCCC(C)(C)O,inactive,–
CCCCC/C=C\C=C\C(=O)OCC,inactive,–
CC1=CCC(=C(C)C)CC1,inactive,–
O=c1cc[nH]cc1,inactive,–
CC1(C)CC(N)CC(C)(CN)C1 (stereo not given),inactive,–
CCCCN(CCCC)CCCCCCN(CCCC)CCCC,inactive,–

Structure (SMILES),outcome,AC50
CCCCN(CCO)CCO,inactive,–
C=C(C)CCCC(C)CCO (stereo not given),inactive,–
CCCOC(=O)CC,inactive,–
c1ccc(Cc2ccccc2)cc1,inactive,–
CNC(=C[N+](=O)[O-])NCCSCc1ccc(CN(C)C)o1,inactive,–
C=CC(=O)OCC(CO)(COC(=O)C=C)COC(=O)C=C,inactive,–
CCCCCCCCCCCCOCCOS(=O)(=O)O,inactive,–
CC/C=C\CCOC(C)OCC (stereo not given),inactive,–
N#CCCCC(C#N)CCC#N (stereo not given),inactive,–
CC(=O)c1ccc2ccccc2c1,inactive,–
C#C[C@]1(O)CC[C@H]2[C@@H]3CCc4cc(O)ccc4[C@H]3CC[C@@]21C,inactive,100 µM (active)
Brc1cc(Br)cc(Br)c1,inactive,–
CC(C)(CO)CO,inactive,–
Nc1ccc(O)c(N)c1,inactive,–
CC(C)N1C(=O)c2ccccc2C1=O,inactive,–
O=C(O)c1ccco1,inactive,–
O=C1OCc2ccccc21,inactive,–
c1ccc2c(c1)-c1ccc3ccc4cccc5cc-2c1c3c45,inactive,–
CC(=O)C1C(=O)C=C(C)OC1=O (stereo not given),inactive,–
